# Hits are enriched below; roughly 10% of the tested compounds scored in any of these assays.
# KB-V1 MDR tox: KB-V1 MDR subline cytotoxicity. 400,000 tested, 3.4% active. KB-V1 MDR cells viability, CellTiter-Glo, 72 h. Potency, µM (top dose mostly 46.1 µM), usual class: cytotoxic; further: nearly all actives have a fitted effect of over 60% in size
#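 KB-V1, DMEM (no phenol red) + 10% FBS; cpd pin-transferred, titration series; 72 h, 37 degrees C; CellTiter-Glo, luminescence. Data normalized, curve-fit.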
# RORgamma inh: ROR gamma (mouse) transcription inhibition | Drosophila S2 Gal4-RORgamma UAS-luciferase reporter, 20 h | AID 2551 | 310,000 tested, 5.4% active | Potency, µM (series often up to 53.6 µM), actives largely listed as inhibitors; further: nearly all actives have a fitted effect of over 60% in size
# Target sequence (P51450 whole entry, looked up, the tested form may be a part): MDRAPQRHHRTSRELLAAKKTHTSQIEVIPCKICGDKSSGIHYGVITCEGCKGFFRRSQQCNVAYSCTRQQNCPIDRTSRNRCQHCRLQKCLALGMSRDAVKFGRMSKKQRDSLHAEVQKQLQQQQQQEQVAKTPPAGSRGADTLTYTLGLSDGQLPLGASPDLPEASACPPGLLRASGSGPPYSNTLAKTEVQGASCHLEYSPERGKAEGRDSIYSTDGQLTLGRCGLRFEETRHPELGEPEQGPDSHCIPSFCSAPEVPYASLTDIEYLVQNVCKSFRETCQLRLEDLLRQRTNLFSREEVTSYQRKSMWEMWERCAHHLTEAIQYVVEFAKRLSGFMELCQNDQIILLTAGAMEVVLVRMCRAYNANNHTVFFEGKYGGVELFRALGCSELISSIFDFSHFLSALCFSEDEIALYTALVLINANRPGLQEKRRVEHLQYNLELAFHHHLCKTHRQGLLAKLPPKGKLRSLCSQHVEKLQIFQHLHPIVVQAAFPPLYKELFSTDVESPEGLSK
#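 Drosophila Schneider cells stably carrying a metallothionein-driven Gal4 DBD–ROR gamma fusion and a UAS-Photinus luciferase reporter were exposed to compound for 1 hr, then induced with copper sulfate (700 uM final) for 20 hr at ambient temperature before luminescence reading.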
# MCF10A rerep: induces DNA re-replication in MCF 10a normal breast cells. MCF 10A DNA re-replication, Hoechst nuclear intensity, 48 h. Potency, µM (series often up to 46.1 µM), hits mostly activators. 350,000 tested, 2.9% active. AID 624296; further: nearly all actives have a fitted effect of over 50% in size
# Gal4-VP16 FLuc: Gal4-VP16 reporter inhibition counter-screen | Drosophila S2 Gal4-VP16 UAS-luciferase, luminescence, 20 h | Potency, µM (titrated, usually from 53.6 µM), hits mostly inhibitors | 310,000 tested, 3.5% active | AID 2546;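 further: Gal4-VP16 expression switched on by copper sulfate through the metallothionein promoter; nearly all actives have a fitted effect of over 50% in size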
# KB-3-1 cytotox: kills parental KB-3-1 adenocarcinoma cells | Potency, µM (top dose mostly 46.1 µM), usual class: cytotoxic | KB-3-1 viability, CellTiter-Glo ATP luminescence, 72 h | 400,000 tested, 1.4% active; further: nearly all actives have a fitted effect of over 60% in size
#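 Screening of KB-3-1 cells (DMEM, 10% FBS, phenol-red free) ran from lowest to highest compound concentration; after 72 h at 37 °C viability was read luminescently and curves fitted.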
# SW480 rereplic: induces DNA re-replication in SW480 colon adenocarcinoma cells; 340,000 tested, 1.8% active; SW480 DNA re-replication, Hoechst DNA content imaging, 48 h; Potency, µM (highest dose often 46.1 µM), hits mostly activators; further: nearly all actives have a fitted effect of over 55% in size
#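 Treated cells incubate 48 hr (37 C, 5% CO2), are stained 40 min with Hoechst, and nuclear fluorescence is enumerated; a rise in nuclei with high DNA signal marks re-replication.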
# Numbers stand for hits; i = inactive; ? = inconclusive; nt = no result given; [ ] = another dose, or the depositor's remark. The call rests on the fitted dose curve; in most records, active means well fitted curve in the direction sought with a large enough effect; inconclusive means small, poorly fitted or top-dose-only effect, or another doubt; inactive means no such curve, though single readings can be large; an effect the other way counts as inactive or inconclusive.
SMILES,KB-V1 MDR tox,RORgamma inh,MCF10A rerep,Gal4-VP16 FLuc,KB-3-1 cytotox,SW480 rereplic
Cc1cc(C(=O)Nc2nc3c(s2)CCCC3)cs1,i,?,i,6.3µM,i,i
CCc1ccccc1N1C(=O)CN(Cc2cc(OC)c(OC)c(OC)c2)C1=S,i,i,i,i,i,i
CCCSC1=N/C(=C/c2ccsc2)C(=O)N1c1ccccc1,i,i,i,?,i,i
CN1CCN(c2ccc(CNC(=O)C3Cc4c(-c5ccc6c(c5)OCO6)ccnc4O3)cc2)CC1 (stereo not drawn),i,nt,nt,nt,i,nt
CCn1c(SCc2c(F)cccc2Cl)nc(=O)c2c(C(=O)OC)cc(C3CC3)nc21,i,nt,nt,nt,i,nt
COc1ccc(N=Nc2nc(-c3ccccc3)c(-c3ccccc3)[nH]2)cc1,?,2.24µM,i,2.82µM,?,i
Cc1nn2c(NCc3ccccn3)c3c(nc2c1-c1ccccc1)CCC3,9.2µM,0.1µM,i,0.56µM,?,?
CCN(CC)CCNC(=O)c1ccc2c(=O)n(C3CCCC3)c(=S)[nH]c2c1,i,i,?,i,i,i
CN[C@H]1C[C@H]2c3[nH]c4ccc(-c5ccc(OC)cc5)cc4c3CCN2C(=O)[C@H]1[C@H](C)O,?,nt,nt,nt,5.8µM,nt
CN(CC(=O)Nc1ccncc1)S(=O)(=O)c1ccc(Br)cc1,21µM,i,i,i,i,?
CCOC(=O)c1ccc(NC(=O)CSc2nc(C)cc(=O)[nH]2)cc1,i,i,i,i,i,i
COCCNc1ncnc2c1ncn2[C@H]1CN(Cc2ccco2)C[C@@H](CO)O1,i,nt,nt,nt,i,nt
CC(=O)n1cc(N(C(=O)CCl)c2ccc([N+](=O)[O-])cc2)c2ccccc21,?,?,?,?,?,16.4µM
Cc1cccc(OCCSc2nnc(-c3ccoc3C)n2C)c1,18µM,i[10 µM],i,i,i,i
CC(=O)c1sc(-c2ccccc2)cc1NS(=O)(=O)c1ccc(C)cc1,?,?,11.6µM,i,i,?
O=C(c1ccccc1F)n1c2c(c3ccccc31)CCCC2,?,i,15µM,i,?,?
COc1ccc(-c2n[nH]c3c2cnc2ccc(F)cc23)cc1,i,nt,nt,nt,i,nt
COC(=O)c1cnn2c(C(F)(F)F)cc(-c3ccc(F)cc3)nc12,?,i,?,i,i,i
CCc1nc2ccc(C(=O)NCc3ccc(OC)cc3)cn2c1N(CC)CCOC,?,nt,nt,nt,i,nt
O=c1cc(-c2ccc(Cl)cc2)[nH]c2ccccc12,i,i,14.6µM,i,?,?
COc1ccc(/C=C/C2=CC3(C)CC2(C)C(c2ccc(OC)cc2)CC3=O)cc1 (stereo not drawn),nt,i[10 µM],nt,i[10 µM],nt,nt
COc1ccc(N(CC(=O)NCCc2ccccc2)S(=O)(=O)c2ccc(OC)c(OC)c2)cc1,i,nt,nt,nt,i,nt
Nc1c(C(=O)NCCN2CCOCC2)c2nc3ccccc3nc2n1CCc1ccccc1,23µM,i,1.8µM,i,i,16µM
CCc1nnc(NC(=O)CN2C(=O)/C(=C/c3cc(OC)c(OC)c(OC)c3)SC2=S)s1,i,16µM,?,?,i,i
O=C(Nc1ccc2oc(-c3cccc4c(Br)cccc34)nc2c1)c1ccc(F)cc1,i,nt,nt,nt,i,nt
SMILES,KB-V1 MDR tox,RORgamma inh,MCF10A rerep,Gal4-VP16 FLuc,KB-3-1 cytotox,SW480 rereplic
Oc1c(Br)cc(Br)cc1C=NCc1ccc(F)cc1,i,10µM,i,?,i,i
Cc1nn(Cc2cccc(C(=O)O)c2)c(C)c1[N+](=O)[O-],?,i,i,i,i,i
O=S(=O)(c1cccc(Cl)c1)N1CCN(c2nc(-c3cccs3)nc3ccccc23)CC1,i,nt,nt,nt,?,nt
Cc1ccccc1NS(=O)(=O)c1cc(C(=O)N2CCCC2)ccc1C,i,i,i,i,i,i
COC(=O)c1nn(Cc2ccccc2)c(=O)c2ccccc12,16µM,i,i,i,i,i
Cn1c(-c2ccccc2)cnc1SCC(=O)N1CCCCC1,i,5.01µM,i,8.91µM,i,i
O=C(COc1ccc(Cl)cc1)NNC(=O)c1ccccn1,i,10µM,i,?,?,i
CCC(C)Sc1ccc(-c2nc3ccc(C)cn3c2NC2CCCCC2)cc1 (stereo not drawn),?,nt,?,nt,i,i[9.22 µM]
CCn1c(=S)[nH]c2cc(C(=O)OC)ccc2c1=O,i,13µM,i,11µM,i,i
O=C1C(Sc2ccccc2)=C[C@@]2(O)CC[C@@H](O)[C@]1(Sc1ccccc1)[C@H]2O,i,nt,nt,nt,i,nt
Oc1ccccc1CNc1cccc2cccnc12,i,?,i,?,i,i
Cc1ccccc1C(=O)Nc1cc2c(cc1N1CCCCC1)n(C)c(=O)n2C,i,nt,nt,nt,i,nt
CC(C)N(C)c1ncnc2c1ncn2[C@H]1CN(Cc2ccc3c(c2)OCO3)C[C@@H](CO)O1,i,nt,nt,nt,i,nt
Clc1cccc(CSc2nnc(-c3cccnc3)n2Cc2ccco2)c1,?,16µM,i,?,i,i
O=C(c1csc2c1CCCC2)N1CCN(c2cccc(C(F)(F)F)c2)CC1,21µM,i,?,i,i,i
CN(c1cccc(Cl)c1)S(=O)(=O)c1cccc(C(=O)NC2=NCCS2)c1,21µM,i,?,i,23µM,?
O=C(CN1CCN(Cc2ccccc2)CC1)N1CCCc2c1c(=O)oc1ccc(O)cc21,14.6µM,i,20.6µM,i,?,i
COc1ccc(-n2c(C)nc3cc(C(=O)NC4CCCC4)ccc32)cc1,i,nt,nt,nt,i,nt
CC(C)(C)c1cnnn1-c1ccc(/C=N/Nc2ccc([N+](=O)[O-])cc2)cc1,i,?,?,i,?,18.4µM
Cc1cccc(-n2c(SCN3C(=O)c4ccccc4C3=O)nc3ccccc3c2=O)c1,nt,?,nt,i,nt,nt
Cc1nc(N2CCOCC2)c2nc(-c3ccccc3)n(CCCN3CCCCC3C)c2n1 (stereo not drawn),nt,i,nt,i,nt,nt
COc1ccc(Nc2nc(N)nc(CCl)n2)cc1,?,i,?,?,?,3.3µM
CCC(=O)NC(c1ccc(C)cc1)c1cc(Cl)c2cccnc2c1O (stereo not drawn),?,nt,i,nt,?,?
CCOc1cc(-c2nc(-c3ccc(-c4ccc(C)cc4)nc3OC)no2)cc(OCC)c1OCC,i,nt,nt,nt,i,nt
O=C(CSC1=NNC(c2ccccn2)S1)Nc1cccc(Cl)c1 (stereo not drawn),i,3.5µM,?,13µM,i,?
O=C(O)C1CC=CCC1C(=O)N1CCN(c2nc(-c3ccccc3Cl)c3cc(Br)ccc3n2)CC1 (stereo not drawn),i,i,23µM,i,i,18µM
COc1ccccc1NS(=O)(=O)c1cc(C(=O)N2CC(C)CC(C)C2)ccc1C (stereo not drawn),2.3µM,i,i,i,i,i
CN(C)CCNC(=O)COc1ccc(C23CC4CC(CC(C4)C2)C3)cc1,i,?,16µM,?,?,?
CN(C(=O)Cn1cnc2onc(-c3ccc(F)cc3)c2c1=O)c1ccccc1Cl,i,nt,nt,nt,i,nt

# Source: PubChem
